# Measurements reported in PubChem BioAssay AID504408 (Broad Institute, 2011).
# Among all 300,000 compounds or so, about 5,200 (1.7%) were called active. The full list was thinned out, with actives kept by preference. A number with no mark means an inactive call.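 The calls were made as follows: active = mean replicate activation of at least 50% with a set share of replicates each reaching 50%; inconclusive = only one of those two conditions met; inactive = mean below 50% and too few replicates reaching it.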
# Experiment: HSF-1 response element luciferase induction – NIH3T3-HGL cells, MG132 stress, luminescence, single point, primary screen (AID 504408);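 also: 0% = median of the neutral control wells and 100% = twice that signal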
# Conditions: NIH3T3-HGL HSF-1 luciferase reporter, MG132, 8 h; at 9 µM; hits give high values; 100% = twice DMSO control signal
row,SMILES,activation
1,CCOC(=O)C(CCOc1cccc(CC)c1)C(=O)OCC,109% (active)
2,COc1ccccc1NC(=O)CCN1CCN(c2ccc(Cl)cc2)CC1,0.381%
3,COc1ccc(/C=C/C(=O)c2ccc(NS(=O)(=O)c3ccc(C)cc3)cc2)cc1O,200% (active)
4,O=C(NCCCN1CCCC1=O)c1ccc(S(=O)(=O)Nc2ccccc2)cc1,16.8%
5,CC(=O)c1ccc(NC(=O)c2ccc3c(Cl)c4c(nc3c2)CCCC4)cc1,105% (active)
6,CN(C)CCCNC(=O)/C=C/c1ccc(OCc2c(F)cccc2Cl)cc1,-16.4%
7,CCc1ccccc1N1C(=O)C2C3CC(=O)C(c4ccccc43)C2C1=O (stereo unspecified),-0.868%
8,CCOc1ccc(NS(=O)(=O)c2ccc(C(=O)NCC(c3ccccc3OC)N3CCCC3)cc2)cc1 (stereo unspecified),-2.02%
9,CCOc1ccc2nc(C(=O)N3CCCC(C)C3)sc2c1 (stereo unspecified),76.7% (active)
10,CC(=O)N1CCN(C(=O)c2cc(-c3ccc(C)o3)nc3ccccc23)CC1,-3%
11,CC(=O)CC[C@@H](C)O[C@@H]1OC(C)[C@H](O)CC1O (stereo partly specified),-8.11%
12,OCCCNc1nc(-c2ccccc2)c2cc(Cl)ccc2n1,-8.88%
13,CCOc1cc(/C=C2\SC(N3CCCCC3)=NC2=O)ccc1O,34.2%
14,Cc1ccc(S(=O)(=O)N2CCC(C(=O)OCC(=O)N(C)c3ccccc3)CC2)cc1C,-10.4%
15,O=C(NCc1cccnc1)c1cc(S(=O)(=O)N2CCOCC2)c(Cl)cc1Cl,-12.2%
16,O=C1NC(c2cccc(Cl)c2)Nc2ccccc21 (stereo unspecified),19.4%
17,Cc1ccc(CSCC(=O)N(C)CC(=O)Nc2cccc(F)c2)cc1,4.88%
18,CC(C)n1c(COc2ccccc2)nc2ccccc21,12.3%

row,SMILES,activation
1,Cc1nn(-c2ccccc2)c(Cl)c1/C=N/NC(=O)c1nn(C)cc1[N+](=O)[O-],125% (active)
2,CSc1nc(-c2ccccc2)nc(C(Cl)Cl)n1,84.8% (active)
3,Cc1onc(-c2ccccc2Cl)c1C(=O)OCc1nnc(-c2ccccc2)o1,23.4%
4,c1cnc(N2CCN(c3ccc4ccccc4n3)CC2)nc1,53.3% (active)
5,COc1cc(OC)cc(C(=O)NNC(=O)CNC(=O)c2ccc(Br)o2)c1,12%
6,Cc1ccc(NC(=O)CSc2cccc3cccnc23)c(C)c1,4.2%
7,Cc1noc(C)c1COc1ccc2ccc(=O)oc2c1,0.156%
8,Cc1ccc2nc(NC(=O)C3CSC4(C)CCC(=O)N34)sc2c1 (stereo unspecified),10.5%
9,COc1cccc(CC(=O)Nc2nc(-c3ccc(OC)c(OC)c3)cs2)c1,3.91%
10,Fc1ccc(-c2csc(-c3ccc(C4SCCS4)cc3)n2)cc1F,23.4%
11,c1ccc(C[C@H]2CNCCN2CCC23CC4CC(CC(C4)C2)C3)cc1,-13.4%
12,O=C(Nc1ccc(NC(=O)c2ccco2)c(Cl)c1)c1cccc([N+](=O)[O-])c1,0.794%
13,Cc1ccc(-c2cc(=O)[nH]c(NCc3ccccc3)n2)cc1,11.6%
14,COc1cccc(Nc2nc(N)c([N+](=O)[O-])c(NCc3ccco3)n2)c1,27.8%
15,COc1ccc(/C=C(\C#N)C(=O)OCC(=O)N(C)C2CCS(=O)(=O)C2)cc1 (stereo unspecified),-4.8%
16,COc1ccc(C)cc1NC(=O)CSc1nnc2ccc(-c3ccccn3)nn12,-10.8%
17,CCc1noc(C)c1C(=O)NNC(=O)c1ccc(F)cc1,7.94%
18,Cc1cc(C)n2nc(C(=O)OC(C)C(=O)c3cc(C)c(C)cc3C)nc2n1 (stereo unspecified),4.08%
